{"source": "PubChem BioAssay (EPA / NIEHS)", "note": "Records with an inconclusive call do not appear. Activity calls are given as the source filed them. How the source made its calls: active means hit-call score of the fitted dose curve at least 0.9, where 1 is the maximum; inconclusive means response in the unintended direction; inactive means score below 0.9.", "data": [{"read-out": "Broad substrate specificity ATP-binding cassette transporter ABCG2 (Homo sapiens) (UniProt Q9UNQ0)", "experiment": "CLD_ABCG2_48hr: CellzDirect (CLD) Gene Expression Assay for ABC Transporter (ABCG2) at 48 hours (AID 2283704);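 on AC50: potency for induction of ABCG2 mRNA above the DMSO baseline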", "protocol": "CLD_48hr is a cell-based, multiplexed-readout assay that uses hepatocyte, a human liver primary cell, with measurements taken at 48 hours after chemical dosing in a 96-well plate.CLD_ABCG2_48hr is one of 16 assay component(s) measured or calculated from the CLD_48hr assay. It is designed to make measurements of mRNA induction, a form of inducible reporter, as detected with chemiluminescence signals by Quantitative Nuclease Protection Assay (qNPA) technology.Data from the assay component CLD_ABCG2_48hr was analyzed at the endpoint, CLD_ABCG2_48hr, in the positive analysis fitting direction relative to DMSO as the negative control and baseline of activity. Using a type of inducible reporter, gain-of-signal activity can be used to understand changes in the reporter gene as they relate to the gene ABCG2. Furthermore, this assay endpoint can be referred to as a primary readout. To generalize the intended target to other relatable targets, this assay endpoint is annotated to the transporter intended target family, where subfamily is ABC transporter.\nHuman hepatocyte cultures were treated daily for two consecutive days with fresh dosing solutions containing appropriate concentrations of the 320 ToxCast chemicals (chemical identities were blinded to CellzDirect and other ToxCast collaborators), vehicle control (0.2% DMSO), and positive control inducers as summarized in Table 1. Due to the large number of treatment groups and chemicals examined, the ToxCast chemicals were divided into two groups (spanning two independent cultures of hepatocytes from separate donor preparations (Hu778: ToxCast plates 1 and 2; Hu776: ToxCast plates 3 and 4). Each preparation of human hepatocyte cultures was treated with respective vehicle control, medium only control, set of six positive controls/reference chemicals for the five hepatic receptor pathways, and a subset of eight of the ToxCast chemicals (indoxacarb, pyrithiobac-sodium, norflurazon, cyhalofop-butyl, methomyl, thiram, acetochlor, and propiconazole). These replicate data, coupled with internal replicates designed within the blinded ToxCast chemical library, provided additional data to evaluate interindividual differences between hepatocyte preparations and their potential impact on chemical profiles.Cell morphology and integrity were evaluated using phase-contrast microscopy as an indicator of hepatocyte cell health (Tyson & Green, 1987). Cultures for each treatment group (i.e., media, vehicle [0.2% DMSO], positive control inducers [multiple concentrations], and the ToxCast chemicals [multiple concentrations]) were observed and cell morphology was assessed relative to vehicle control cultures at each harvest time point (0, 6, 24, or 48 h). […] Images were evaluated at the conclusion of the study to assess changes in cell integrity and account for the effects of chemical exposure on uncharacteristic changes in concentration-dependent gene expression profiles. The results from these determinations of apparent cytotoxicity were annotated (yes/no) alongside the corresponding qNPA data for reference.At the conclusion of each treatment period, hepatocyte cultures (96-well) were washed with 1 volume of HBSS, lysed by addition of 25 ul ArrayPlate lysis buffer (HTG, Tucson, AZ), and 70 ul/well of Denaturation Oil, denatured by incubation at 95C for 10 min, and frozen at approximately -70C until analysis by nuclease protection assay (qNPA) (Roberts et al., 2007). For qNPA analysis, cell lysates were thawed at 50C for approximately 30 min, qNPA probes were added, and samples were incubated at 95C for 10 min to begin the detection process by denaturing the target RNA, dissociating the duplexes and secondary structure hybridization. At the conclusion of the hybridization period, S1 nuclease reagent was added to each sample to digest all nonprotected nucleotides at 50C for 60-90 min. […]", "values": [{"compound": "CN(C)C(=O)Nc1cccc(C(F)(F)F)c1", "outcome": "inactive"}, {"compound": "CCCSP(=O)(OCC)SCCC", "outcome": "inactive"}, {"compound": "O=c1ccc(=O)[nH][nH]1", "outcome": "inactive"}, {"compound": "CCOC(=O)CC(SP(=O)(OC)OC)C(=O)OCC", "note": "(stereo not given)", "outcome": "inactive"}, {"compound": "S=C1NCCN1", "outcome": "inactive"}, {"compound": "CC(C1CC1)C(O)(Cn1cncn1)c1ccc(Cl)cc1", "note": "(stereo not given)", "outcome": "inactive"}, {"compound": "N#CSCSC#N", "outcome": "inactive"}, {"compound": "CCc1cccc(C)c1N(C(=O)CCl)C(C)COC", "note": "(stereo not given)", "outcome": "inactive"}, {"compound": "CCCOCC(=Nc1ccc(Cl)cc1C(F)(F)F)n1ccnc1", "AC50": "20 µM (active)"}, {"compound": "CCCSP(=O)(OCC)Oc1ccc(Br)cc1Cl", "note": "(stereo not given)", "outcome": "inactive"}, {"compound": "CCCCN(CC)c1c([N+](=O)[O-])cc(C(F)(F)F)cc1[N+](=O)[O-]", "outcome": "inactive"}, {"compound": "CCOP(=S)(OCC)Oc1ccc2c(C)c(Cl)c(=O)oc2c1", "outcome": "inactive"}, {"compound": "CCCCSP(=O)(SCCCC)SCCCC", "AC50": "33.5 µM (active)"}, {"compound": "COP(=O)(OC)SCn1c(=O)oc2cc(Cl)cnc21", "outcome": "inactive"}, {"compound": "CN1COCN(Cc2cnc(Cl)s2)C1=N[N+](=O)[O-]", "outcome": "inactive"}, {"compound": "CCOP(=S)(Oc1cnc(C(C)(C)C)nc1)OC(C)C", "note": "(stereo not given)", "outcome": "inactive"}, {"compound": "CCCCOC(=O)c1ccccc1C(=O)O", "outcome": "inactive"}, {"compound": "COP(=O)(NC(C)=O)SC", "note": "(stereo not given)", "outcome": "inactive"}, {"compound": "COP(=O)(OC)C(O)C(Cl)(Cl)Cl", "note": "(stereo not given)", "outcome": "inactive"}, {"compound": "CC1=NNC(=O)N(/N=C/c2cccnc2)C1", "outcome": "inactive"}, {"compound": "C#CCC1=C(C)C(OC(=O)C2C(C=C(C)C)C2(C)C)CC1=O", "note": "(stereo not given)", "outcome": "inactive"}, {"compound": "CC(COc1ccc(Oc2ccccc2)cc1)Oc1ccccn1", "note": "(stereo not given)", "outcome": "inactive"}, {"compound": "CC(C)=CC1C(C(=O)OCN2C(=O)C3=C(CCCC3)C2=O)C1(C)C", "note": "(stereo not given)", "outcome": "inactive"}, {"compound": "COc1cc(OC)nc(Sc2cccc(Cl)c2C(=O)O)n1", "outcome": "inactive"}, {"compound": "CCc1cnc(C2=NC(C)(C(C)C)C(=O)N2)c(C(=O)O)c1", "note": "(stereo not given)", "outcome": "inactive"}, {"compound": "CCCCOC(=O)[C@@H](C)Oc1ccc(Oc2ccc(C#N)cc2F)cc1", "outcome": "inactive"}, {"compound": "CCOP(=O)(SC(C)CC)N1CCSC1=O", "note": "(stereo not given)", "outcome": "inactive"}, {"compound": "CC[C@H](C)[C@H]1O[C@]2(C=C[C@@H]1C)C[C@@H]1C[C@@H](C/C=C(\\C)[C@@H](O[C@H]3C[C@H](OC)[C@@H](O[C@H]4C[C@H](OC)[C@@H](NC)[C@H](C)O4)[C@H](C)O3)[C@@H](C)/C=C/C=C3\\CO[C@@H]4[C@H](O)C(C)=C[C@@H](C(=O)O1)[C@]34O)O2", "outcome": "inactive"}, {"compound": "CON=C(C(=O)OC)c1ccccc1CON=C(C)c1cccc(C(F)(F)F)c1", "outcome": "inactive"}, {"compound": "C[Si](Cn1cncn1)(c1ccc(F)cc1)c1ccc(F)cc1", "AC50": "31.6 µM (active)"}, {"compound": "Cc1ccn2nc(S(=O)(=O)Nc3c(F)cccc3F)nc2n1", "outcome": "inactive"}, {"compound": "CCOP(=S)(OCC)OC(Cl)C(Cl)(Cl)Cl", "note": "(stereo not given)", "outcome": "inactive"}, {"compound": "CCOP(=O)(OCC)Oc1cc(C)nc(C(C)C)n1", "outcome": "inactive"}, {"compound": "C[N+]1(C)CCCCC1", "outcome": "inactive"}, {"compound": "COc1ccc(C(=CC(=O)N2CCOCC2)c2ccc(Cl)cc2)cc1OC", "AC50": "32 µM (active)"}, {"compound": "CCc1cccc(CC)c1N(COC)C(=O)CCl", "outcome": "inactive"}, {"compound": "CNC(=O)ON=C(SC)C(=O)N(C)C", "outcome": "inactive"}, {"compound": "FC(F)C(F)(F)OCC(Cn1cncn1)c1ccc(Cl)cc1Cl", "note": "(stereo not given)", "outcome": "inactive"}, {"compound": "CSC1=N[C@@](C)(c2ccccc2)C(=O)N1Nc1ccccc1", "outcome": "inactive"}, {"compound": "CC(Oc1cccc(Cl)c1)C(=O)O", "note": "(stereo not given)", "outcome": "inactive"}]}]}
